# The list is not random: actives were taken first. Their share in the collection is about 6.4%.
# RORg inh: inhibitors of mouse ROR gamma transcriptional activity. P51450. Drosophila S2 Gal4-RORgamma UAS-luciferase reporter, 20 h. Potency, µM (titrated, usually from 53.6 µM), for the others: at the top dose activity change, negative = inhibition, actives largely listed as inhibitors. 310,000 tested, 5.4% active. AID 2551; further: nearly all actives have a fitted effect of over 60% in size
# Target sequence (P51450 whole entry, looked up, the tested form may be a part): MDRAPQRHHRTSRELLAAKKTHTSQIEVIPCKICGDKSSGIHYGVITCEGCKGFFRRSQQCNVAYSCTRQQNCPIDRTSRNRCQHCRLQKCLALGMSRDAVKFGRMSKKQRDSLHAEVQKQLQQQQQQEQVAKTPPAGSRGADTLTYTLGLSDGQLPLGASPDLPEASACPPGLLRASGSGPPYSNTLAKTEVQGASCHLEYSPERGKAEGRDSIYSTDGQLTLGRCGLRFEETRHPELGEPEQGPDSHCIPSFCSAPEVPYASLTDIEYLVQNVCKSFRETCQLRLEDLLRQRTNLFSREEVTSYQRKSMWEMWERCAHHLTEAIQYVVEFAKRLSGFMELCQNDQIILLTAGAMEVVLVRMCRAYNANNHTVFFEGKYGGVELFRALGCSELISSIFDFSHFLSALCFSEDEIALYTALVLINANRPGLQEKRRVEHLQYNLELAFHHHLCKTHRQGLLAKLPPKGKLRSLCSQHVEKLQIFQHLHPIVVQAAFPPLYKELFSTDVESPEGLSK
#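 Stably transfected Drosophila Schneider cells are the test system, with ROR gamma fused to Gal4 and luciferase under UAS control; luminescence is read after 20 hr of 700 uM copper sulfate induction at ambient temperature.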
# VP16 counter: counter-screen for ROR gamma inhibitors: Gal4-VP16 reporter. Potency, µM (series often up to 53.6 µM), for the others: top-dose activity, negative = inhibition, most hits filed as inhibitors. AID 2546. Drosophila S2 Gal4-VP16 UAS-luciferase, luminescence, 20 h. 310,000 tested, 3.5% active;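 further: Gal4-VP16 expression switched on by copper sulfate through the metallothionein promoter; nearly all actives have a fitted effect of over 50% in size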
# Luc counter: Kinase-Glo luciferase inhibition (counter-screen). 200,000 tested, 0.28% active. Q27757. AID 1379. Kinase-Glo luciferase, ATP luminescence, 8 min. Potency, µM (titrated, usually from 38.3 µM), without a hit: top-dose activity change, negative = inhibition, actives largely listed as inhibitors; further: nearly all actives have a fitted effect of over 60% in size
#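 Substrate mix (final 50 mM imidazole pH 7.2, 50 mM KCl, 7 mM MgCl2, 10 uM ATP, 0.01% Tween 20, 0.05% BSA) plus pin-tool compound, then Kinase-Glo detection mix; 8 min ambient, luminescence read.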
# * = called active by the depositor; ? = inconclusive; / = no result shown; [ ] = remark or other dose. The call rests on the fitted dose curve; in most records, active means well fitted curve in the direction sought with a large enough effect; inconclusive means small, poorly fitted or top-dose-only effect, or another doubt; inactive means no such curve, though single readings can be large; an effect the other way counts as inactive or inconclusive. On the % scale 0 is the no-effect control and ±100 the full control effect; potency means the concentration at half of the fitted maximal effect.
SMILES,RORg inh,VP16 counter,Luc counter
O=C(COC(=O)CCCNC(=O)c1ccc(Cl)cc1)NCc1ccccc1Cl,3%,-19%,4%
O=C(CN1C(=O)C2CC=CCC2C1=O)OCC(=O)c1ccc(Cl)c([N+](=O)[O-])c1 (centres undefined),-39%,35µM*,/
O=C(Cc1ccccc1)N/N=C/c1ccccc1F,2%,20%,1%
Nc1ccc(/C=C/C(=O)c2cccs2)cc1,?,-22%,-6%
CC(C)(C)C(=O)[C@@H]1[C@@H]2C(=O)N(Cc3ccccc3)C(=O)[C@@H]2[C@H]2c3ccccc3C=CN12,11µM*,?,-1%
O=C(O)CCCCCN1C(=O)CSC1=S,5µM*,-16%,-2%
COc1ccc(OC)c(S(=O)(=O)Nc2c(C)cccc2C)c1,0%,-1%,1%
CC(=O)c1c(O)cc(O)cc1CC(=O)O,-9%,-2%,/
COC(CNC(=O)c1coc2nc3ccccc3nc12)OC,?,-1%,/
CCn1c(=O)c(C(=O)NCCc2ccc(Cl)cc2)c(O)c2ccccc21,?,-19%,/
Cc1ccc(NC(=S)Nc2ccc3nc(-c4ccccn4)c(-c4ccccn4)nc3c2)cc1C,14µM*,?,-2%
CC(C)C1=NN(C(=O)c2cccnc2)C(O)(C(F)(F)F)C1 (centres undefined),-49%,?,-4%
Cc1cccc(C)c1NC(=S)Nc1ccccc1C(=O)NCc1ccco1,?,-27%,0%
CNC(=S)Nc1ccc(Cc2ccncc2)cc1,-22%,-5%,/
NCCCCCc1nnc(SCc2ccc(Cl)c(Cl)c2)o1,?,10µM*,1%
CCCCN(C)CCn1c(=S)[nH]c2ccc(N3CCOCC3)cc2c1=O,?,?,2%
CC(/C=N/n1c(-c2cc(C)[nH]n2)n[nH]c1=S)=C\c1ccco1,20%,-5%,/
Oc1ccc(N=Nc2ccc3c(c2)OCCO3)c2ncccc12,0.32µM*,0.4µM*,/
CCOC(=O)C(=Cc1cc(=O)c(OC)co1)C(=O)OCC,4.5µM*,5µM*,10%
COc1ccc(C(=O)NC2CCN(CC(=O)NCc3cccc(OC)c3)CC2)cc1,33%,-4%,/
CCOc1ccc(NC(=O)c2ccc3c(=O)n(-c4ccc(OC)cc4OC)c(=S)[nH]c3c2)cc1,?,16µM*,/
Cc1ncoc1C(=O)N1CCCC(C(=O)c2cccc3ccccc23)C1 (centres undefined),30%,16%,-1%
N#CCNC(=O)C1c2ccccc2Oc2ccccc21,6%,-6%,/
O=C(N/N=C/c1ccccn1)c1ccc(Cl)cc1,1.4µM*,2.5µM*,/
Cc1cc(C)c(OCC(=O)Nc2nc(-c3ccccn3)cs2)c(C)c1,2.8µM*,?,-1%
SMILES,RORg inh,VP16 counter,Luc counter
O=C(Oc1cccc2cccnc12)c1ccc(Br)o1,11µM*,?,2%
C/C(=N\NC(=S)NCCc1ccccc1)c1ccc(Cl)cc1Cl,1.8µM*,6.3µM*,/
Cc1nc(N(C)Cc2ccccc2)c2c(C)c(C)sc2n1,20µM*,?,/
C/C(CC(=O)Nc1ccc(N(C)C)cc1)=N\NC(=O)c1ccc([N+](=O)[O-])cc1Cl,?,?,0%
CCc1ccc(OCC(=O)N/N=C(\C)c2ccc3c(c2)OCCO3)cc1,33%,2%,7%
Cc1sc2ncnc(N(C)Cc3ccco3)c2c1C,12%,-20%,13%
CCCCOc1ccc(-c2cc(C(=O)NNC(=S)NCC)c3ccccc3n2)cc1,5µM*,2.5µM*,?
Cc1ccc(O)c(CO)n1,14%,-7%,/
CC(=O)Nc1nnc(-c2ccccn2)o1,12%,0%,1%
CN(CCCNC(=O)c1cc2c(Cl)nc3ccccc3c2s1)Cc1ccccc1,?,11µM*,0%
CC(=O)NC(c1cccc([N+](=O)[O-])c1)c1ccc2cccnc2c1O (centres undefined),1.4µM*,2µM*,/
COc1cccc(CNS(=O)(=O)/C=C/c2ccc3c(c2)OCO3)c1,9%,-6%,2%
C/C(=N/NC(=O)CNC(=O)c1ccccn1)c1ccccc1,-3%,2%,1%
Cc1sc(NC(=O)c2ccccc2)c(C(c2ccc(Cl)cc2)N2CCN(CCO)CC2)c1C (centres undefined),?,22µM*,1%
CCCCC(=O)O[C@]1(C(=O)CO)[C@H](C)C[C@H]2[C@@H]3CCC4=CC(=O)C=C[C@]4(C)[C@@]3(F)[C@@H](O)C[C@@]21C,7.9µM*,?,2%[39.9 µM]
O=C(Nc1nccs1)c1ccc([N+](=O)[O-])cc1Cl,11µM*,?,/
Cc1ccc(C(=O)NCCNC(=O)c2cccnc2)cc1,8%,6%,/
NC(=O)c1ccc2c(=O)n3c(-c4cccs4)csc3nc2c1,6%,6%,/
Cc1ccc(OCCCSc2n[nH]c(N)n2)cc1,6%,-10%,5%
Cc1cc(C)c2c(n1)SCC(=O)N2CC(=O)Nc1cccc(Cl)c1,-20%,5%,/
Fc1ccc(NC(=S)N2N=CCC2c2ccccc2)cc1 (centres undefined),3.5µM*,7.9µM*,-28%
Cc1ccc(S(=O)(=O)N2CCOCC2)cc1NC(=O)CNC1CCCC1,-30%,3%,/
CC(C)c1ccc(/C(C(=O)O)=C(\O)C(=O)O)cc1,/,/,-4%[7.66 µM]
O=C(O)c1ccc(Nc2nc3ccccc3nc2NS(=O)(=O)c2ccc(F)cc2)cc1,11%,-12%,/
CCN=c1scc(-c2ccccc2)n1/N=C/c1ccccn1,4.5µM*,7.9µM*,-5%
SMILES,RORg inh,VP16 counter,Luc counter
COc1ccc(C(=O)c2sc(NC(C)C)nc2N)cc1OC,-28%,?,10%
Cn1ccnc1C(O)(c1ccccc1)c1ccccc1,7%,-6%,/
CCNC(=O)NC(=O)C(C)OC(=O)CCCSc1nc2ccccc2s1 (centres undefined),?,4.5µM*,-1%
NC(=S)c1ncc(C(F)(F)F)cc1Cl,-36%,1%,/
CSCC[C@H](N)C(=O)N[C@@H](CCC(=O)O)C(=O)N[C@H](C(=O)NCC(=O)N[C@@H](Cc1c[nH]c2ccccc12)C(=O)N[C@@H](Cc1ccc(O)cc1)C(=O)N[C@@H](CCCNC(=N)N)C(=O)N[C@@H](CO)C(=O)N1CCC[C@H]1C(=O)N[C@@H](Cc1ccccc1)C(=O)N[C@@H](CO)C(=O)N[C@@H](CCCNC(=N)N)C(=O)N[C@H](C(=O)N[C@H](C(=O)N[C@@H](Cc1cnc[nH]1)C(=O)N[C@@H](CC(C)C)C(=O)N[C@@H](Cc1ccc(O)cc1)C(=O)N[C@@H](CCCNC(=N)N)C(=O)N[C@@H](CC(N)=O)C(=O)NCC(=O)N[C@@H](CCCCN)C(=O)O)C(C)C)C(C)C)C(C)C,1%,-7%,/
O=S(=O)(c1ccc2c(c1)OCCO2)N1CCN(c2ncnc3sccc23)CC1,?,11µM*,2%
Cc1ccc(S(=O)(=O)CCC(=O)N(C)C2CCCCC2)cc1,16%,12%,/
CC1=C(C(=O)OCc2ccccc2)C(c2ccc(Cl)cc2)NC(=O)N1CCCC(=O)O (centres undefined),16µM*,8%,/
CN(/C=C/C(=C\C=[N+](C)c1ccccc1)OCCCS(=O)(=O)[O-])c1ccccc1,-19%,-15%,2%
Cc1cc(NC(=O)CN2C(=O)[C@@H]3[C@H](C2=O)[C@@H]2C[C@H]3C(Br)C2Br)no1 (some centres undefined),10%,0%,/
CN(c1ccccc1)S(=O)(=O)c1ccc(Cl)c(C(=O)Nc2ccc(-c3nc4ccccc4[nH]3)cc2)c1,?,-1%,-2%
CCC(c1nnnn1Cc1cccs1)N1CCN(c2nc3ccccc3s2)CC1 (centres undefined),?,3%,/
O=c1c2cn[nH]c2[nH]c(=S)n1-c1ccccc1Cl,10µM*,-1%,/
COCCn1nnnc1SCC(=O)Nc1ccc2c(c1)OCO2,-9%,-20%,-5%
CCCS(=O)(=O)c1c(S(=O)(=O)CCC)c2ccc(C(N)=O)cn2c1C(=O)c1ccc(OC)cc1,37%,2%,2%
CN(C)c1ccc(NC(=O)c2cnsn2)cc1,10µM*,10µM*,?
Nc1cccc2nsnc12,0%,-7%,/
CCOC(=O)Cc1nc(-c2ccc(Cl)cc2)n[nH]1,7%,-7%,-3%
c1ccc2c3c([nH]c2c1)[C@@H]1[C@H]2CC[C@H]([C@H]4CCCN[C@H]42)N1CC3,0%[16.9 µM],-3%[17 µM],1%[17.1 µM]
O=S(=O)(Nc1ccc(F)cc1)c1ccc(NC(=S)Nc2ccccc2)cc1,-6%,9%,-3%
COC(=O)c1ccc(N2CCN(C)CC2)c(NC(=O)c2cccs2)c1,2%,10%,/

# High-throughput results deposited in PubChem BioAssay by National Center for Advancing Translational Sciences (NCATS).
